Bioassay records as filed in PubChem BioAssay.
Shown are actives, neighbours in structure and some others; about 10% of the full set was active somewhere.
G9a inh = qHTS Assay for Inhibitors of Histone Lysine Methyltransferase G9a. Histone-lysine N-methyltransferase EHMT2 (Homo sapiens), Q96KQ7. hit rate 8.8% among 350,000. AID 504332, 2011. Potency, µM (highest dose often 102 µM), for inactives: top-dose activity, negative = inhibition, most hits filed as inhibitors. G9a H3K9 monomethylation, AlphaScreen, 2 h; further: on the % scale 0 is the no-effect control and ±100 the full control effect; nearly all actives have a fitted effect of over 75% in size
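Signal arises when biotinylated H3K9 peptide, once monomethylated, bridges streptavidin donor and antibody-captured acceptor beads. Enzyme at 20 nM was preincubated 15 min with test compounds; peptide 500 nM and SAM 20 uM then reacted for 2 h.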
GLS inhibitor = qHTS for Inhibitors of Glutaminase (GLS). Glutaminase kidney isoform, mitochondrial (Homo sapiens), O94925. GLS enzymatic activity, qHTS titration. Potency, µM (doses to about 45.5 µM), for inactives: at the top dose activity change, negative = inhibition, usual class: inhibitors. hit rate 0.21% among 410,000; further: on the % scale 0 is the no-effect control and ±100 the full control effect
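hKGA in 45 mM KH2PO4 pH 8.2, 0.02% Tween-20 with pin-transferred compounds; 1 mM L-glutamine (stock) plus glutamate oxidase/HRP/Amplex Red coupling added. Fluorescence read initially and after 30 min at RT.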
BAZ2B block = qHTS Assay for Inhibitors of BAZ2B; Bromodomain adjacent to zinc finger domain protein 2B (Homo sapiens), Q9UIF8; AlphaScreen BAZ2B-H3K14Ac peptide displacement; Potency, µM (titrated, usually from 114 µM), for inactives: at the top dose activity change, negative = inhibition, hits mostly inhibitors; hit rate 4.4% among 360,000; AID 504333, 2011; further: on the % scale 0 is the no-effect control and ±100 the full control effect; nearly all actives have a fitted effect of over 60% in size
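AlphaScreen luminescence quantifies BAZ2B engagement of H3K14Ac peptide; the protein and biotinylated peptide are both at 50 nM final, buffer PBS pH 7.4 with 0.01% Tween-20, all steps at room temperature.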
L3MBTL1 block = qHTS Assay for the Inhibitors of L3MBTL1; Lethal(3)malignant brain tumor-like protein 1 (Homo sapiens), Q9Y468; AlphaScreen L3MBTL1–H3K9me1 peptide binding; Potency, µM (titrated, usually from 57.1 µM), inactives show at the top dose activity, negative = inhibition, most hits filed as inhibitors; hit rate 0.66% among 230,000; further: on the % scale 0 is the no-effect control and ±100 the full control effect; nearly all actives have a fitted effect of over 60% in size
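L3MBTL1 (50 nM) pre-complexed 30 min with biotinylated H3(1-15)K9me1 peptide (75 nM), then compounds added for 30 min at room temperature; AlphaScreen streptavidin donor/nickel chelate acceptor beads (10 ug/mL final) read after 30 min dark incubation.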
HP1b binding inh = HTS for Inhibitors of HP1-beta Chromodomain Interactions with Methylated Histone Tails; Chromobox protein homolog 1 (Homo sapiens), P83916; AlphaScreen HP1-beta / biotin-H3K9me3 peptide binding; Potency, µM (titrated, usually from 114 µM), for inactives: at the highest dose activity change, negative = inhibition, actives largely listed as inhibitors; hit rate 0.56% among 390,000; AID 540317, 2011; further: nearly all actives have a fitted effect of over 70% in size
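Compound inhibition of the preformed complex between 50 nM HP1-beta and 50 nM biotinylated H3K9me3 peptide was read by AlphaScreen. Buffer was PBS pH 7.4 with 0.01% Tween-20. Incubations ran 30 min at room temperature, with 10 ug/mL donor/acceptor beads.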
JMJD2A Tudor = qHTS Assay for Inhibitors of JMJD2A-Tudor Domain; Lysine-specific demethylase 4A (Homo sapiens), O75164; AlphaScreen JMJD2A-Tudor / H3K4me3 peptide binding; Potency, µM (titrated, usually from 114 µM), for inactives: top-dose activity change, negative = inhibition, actives largely listed as inhibitors; hit rate 4.4% among 390,000; AID 504339, 2011; further: on the % scale 0 is the no-effect control and ±100 the full control effect; nearly all actives have a fitted effect of over 50% in size
* marks the source's active call; other numbers are inactive results; ? = inconclusive; . = no result given; ! = not confirmed by another sample; [ ] = dose if it differs, or a comment. The call rests on the fitted dose curve; in most records, active means well fitted curve in the direction sought with a large enough effect; inconclusive means small, poorly fitted or top-dose-only effect, or another doubt; inactive means no such curve, though single readings can be large; an effect the other way counts as inactive or inconclusive. Potency means the concentration at half of the fitted maximal effect.

SMILES	G9a inh	GLS inhibitor	BAZ2B block	L3MBTL1 block	HP1b binding inh	JMJD2A Tudor
COc1ccccc1Cn1ccn(Cc2ccc(C)cc2)c(=O)c1=O	?	6%	?	.	-8%	?
COc1cc(/C=N/N=C(/C(=O)c2ccccc2)c2ccccc2)cc(OC)c1O	?	-3%	?	-20%	?	45µM*
COc1ccc(CCNC(=O)C(=O)Nc2nccs2)cc1OC	?	4%	-1%	2%	26%	79µM*
Cc1ccc(C(=O)Nc2nnc(S(=O)(=O)N3CCOCC3)s2)cc1	?	-1%	4%	7%	38%	-9%
O=C(CSc1nc2c([nH]c3ccccc32)c(=O)n1-c1ccccc1)N1CCc2ccccc21	16%[59 µM]	1%	6%	.	15%[57 µM]	1%
O=C(NNc1ccc(C2CCCCC2)cc1)C(O)(c1ccccc1)c1cccs1 (stereo unspecified)	1%[0.501 µM]	19%	50µM*	-1%	14%	-30%
COc1ccc2c(C)c(CCC(=O)NCc3cccc(Cl)c3)c(=O)oc2c1	-1%[59 µM]	-1%	-14%	.	27%	-9%
O=[N+]([O-])c1cccc(S(=O)(=O)N2CCN(S(=O)(=O)c3ccc4c(c3)OCCO4)CC2)c1	.	.	.	.	.	-18%
O=C(O)COc1ccccc1C(Nc1ccccn1)c1cc(Cl)c2cccnc2c1O (stereo unspecified)	7.9µM*	-11%	40µM*	13%	?	79µM*
COc1cc2c(cc1OC)-c1cc(NC3CCCCCCC3)nc(=O)n1CC2	45µM*	-6%	-29%	4%	16%	-20%
Cc1ccc(NC(=S)N(CCCN2CCOCC2)Cc2ccccn2)cc1	-12%[59 µM]	29%	2%	-2%	35%	-2%
Cc1ccc(-c2nc(SC(C)C(=O)c3c(N)n(C)c(=O)n(C)c3=O)n[nH]2)cc1 (stereo unspecified)	45µM*	1%	12%	-3%	23%	-10%
CC(NC(=O)COc1ccc(-c2nnco2)cc1)c1ccc(Cl)cc1Cl (stereo unspecified)	45µM*	2%	-3%	12%	12%	-9%
O=c1[nH]c(SCc2ccc(Br)cc2)nc2c1CCCC2	?	-7%	1%	.	40%	8%
O=C(CC1OC(=O)c2ccccc21)Nc1cc(Cl)ccc1N1CCCC1 (stereo unspecified)	56µM*	4%	9%	4%	-4%	-14%
CCOC(=O)N1CCc2c(sc(NCc3sccc3C)c2C(=O)Nc2cc(Cl)ccc2OC)C1	3.5µM*	-14%	-36%	.	-24%	?
Cc1ccc(CCNC(=O)c2cc3n(n2)CCCN(Cc2ccc(C)cc2)C3=O)cc1	1%[59 µM]	-15%	-3%	.	10%	-25%
CC1CCN(C(=O)Cn2cc(SCc3ccccc3)c3ccccc32)CC1	4%[59 µM]	5%	1%	.	48%	4%
CCOC(=O)COc1ccc(C2C(C(=O)OC)=C(C)NC3=C2C(=O)c2ccccc23)cc1Cl (stereo unspecified)	1%[59 µM]	4%	-32%	.	?	18µM*
COc1ccc(C(=O)NCC(c2ccc(N(C)C)cc2)N2CCc3ccccc32)cc1OC (stereo unspecified)	25µM*	26%	20µM*	.	?	20µM*
CC(C)Cn1c(-c2nn(C)cc2Cl)n[nH]c1=S	10µM*	-9%	-8%	5%	31%	8.9µM*
CCOc1ccc(NC(=O)CC2C(=O)N(c3ccc(Cl)cc3)C(=O)N2Cc2cccs2)cc1 (stereo unspecified)	0%[59 µM]	0%	-14%	.	17%	-9%
O=c1c2c(-c3ccccc3)csc2ncn1/N=C/c1cccc([N+](=O)[O-])c1O	40µM*	34%	50µM*	.	-16%	79µM*
CC1(C)Cc2c(C#N)c(N3CCN(C(=O)c4ccccc4Cl)CC3)nc(-c3ccco3)c2CS1	.	8%	40µM*	?	-14%	?
C=CCn1c(SCC(=O)NCCOC)nc2scc(-c3ccco3)c2c1=O	45µM*	15%	?	-9%	2%	79µM*
SMILES	G9a inh	GLS inhibitor	BAZ2B block	L3MBTL1 block	HP1b binding inh	JMJD2A Tudor
O=C(COc1ccccc1Cl)Nc1ccc(S(=O)(=O)N2CCOCC2)cc1	-10%	12%	10%	.	4%	-8%
CC(C)(C)C(=O)Nc1nnc2n1CCS2	-50%[59 µM]	-6%	-1%	.	15%[57 µM]	-10%
Cn1sc(NC(=O)c2ccc(Cl)cc2)nc1=O	40µM*	-3%	11%	11%	22%	-6%
Cc1cccc(-c2nc(SCC(=O)Nc3cccc(C(F)(F)F)c3)n3[nH]c(=O)cc3n2)c1	11%[59 µM]	?	50µM*	.	?	50µM*
Cc1nnc(NC(=O)CN2C(=O)c3ccccc3S2(=O)=O)s1	50µM*	-1%	-2%	.	22%	-28%
O=C(NC1CCN(Cc2cccc([N+](=O)[O-])c2)CC1)c1ccccc1	?	2%	-18%	.	24%	-9%
Cc1cccc(NC(=O)CSc2cn(CC(=O)N3CCCC3)c3ccccc23)c1C	-17%[59 µM]	-5%	-8%	.	8%	-21%
COc1ccc(OC)c(NC(=O)CSc2nnc(CNC(=O)COc3ccc(Cl)cc3)o2)c1	?	3%	?	-14%	-3%	-12%
CCOC(=O)c1ccc(OCCN2C[C@H](O)[C@@H](O)[C@H](O)[C@H]2CO)cc1	.	-3%	.	.	.	.
CCOc1ccc(/C=N/NC(=O)CN2CCSCC2)cc1	10µM*	9%	50µM*	-4%	?	2µM*
Cc1ccc(C2NC(=O)c3c(sc(C)c3C)N2)c(O)c1 (stereo unspecified)	32µM*	24%	6%	.	19%	-17%
CCCCn1cc(S(=O)(=O)c2ccc(F)cc2)c(=O)c2ccccc21	9%[59 µM]	-5%	0%	.	40%	-3%
Cc1ccc(CN2CCN(C(=O)C3CCCO3)CC2)cc1 (stereo unspecified)	?	1%	11%	0%	5%	-17%
Cc1nn(CC(=O)Nc2ccc3c(c2)OCO3)c(C)c1Cl	71µM*	-6%	-14%	.	45%	2%
CCCCn1nc(NC(=O)c2cccc(Cl)c2)c2cc3ccc(C)cc3nc21	1%[59 µM]	-18%	2%	.	31%	-8%
COc1cccc(-c2nccc(NCc3ccccc3)n2)c1	13%[0.501 µM]	.	.	.	.	.
CS(=O)(=O)c1ccc(C(=O)Nc2cc(S(C)(=O)=O)ccc2Cl)cc1	45µM*	0%	0%	3%	11%	-12%
CCCC(C)c1nnc(NC(=O)CN2C(=O)c3ccccc3C2=O)s1 (stereo unspecified)	7.9µM*	-15%	?	5%	4%	-3%
CCC(c1nnnn1Cc1ccccc1)N1CCN(c2ccc(OC)cc2)CC1 (stereo unspecified)	13µM*	20%	?	-24%	-4%	?
O=C(NCCCn1ccnc1)Nc1cccc(Cl)c1	-2%[59 µM]	8%	25µM*	?	32%	45µM*
CCOc1ccc(CCNC(=O)CCCn2c(=O)c3cccn3c3ccccc32)cc1	-5%[59 µM]	-4%	3%	.	10%	-12%
